Measured values: PubChem BioAssay AID1839 (Johns Hopkins Ion Channel Center, 2009)
Among all 2,400 compounds or so, about 220 (9.2%) were called active.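 How the source made its calls: active means signal change above the mean of dofetilide-free buffer controls plus 3 SD, so a positive margin; inactive means the rest.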 Shown is part of a subset that was picked to be rich in actives.

Assay: thallium signal changes without hERG – cell-based, CHO-K1 parental line, FluxOR thallium flux, counter-screen for hERG block protection project, confirmation (AID 1839);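 further: compounds applied alone with no dofetilide to cells lacking hERG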
Settings: CHO-K1 parental cells, FluxOR thallium flux fluorescence; at 10 µM

SMILES	signal change vs control minus 3*SD hit threshold (margin above threshold, higher = more increase)
C=CCN(c1ccc(Cl)cc1)S(=O)(=O)c1cccc(C(=O)O)c1	-22.9% (inactive)
O=C(NC(=S)Nc1nc2ccccc2s1)c1cccs1	-8.5% (inactive)
CCCCC1(O)CC(C(F)(F)F)=NN1C(=O)COc1ccccc1 (stereo not given)	-36.4% (inactive)
CCOc1ccc2nc(N3C(=O)/C(=C/c4ccc(Cl)cc4)NC3=S)sc2c1	-25% (inactive)
COc1cccc(OC)c1C(=O)NC(=S)N1CCN(c2ccc(C(F)(F)F)cc2[N+](=O)[O-])CC1	-46.3% (inactive)
Cc1ccc(C(=O)Sc2cccccc2=O)cc1	-20.3% (inactive)
CCn1c(=S)[nH]c2c(c1=O)C(C)(C)Cc1ccccc1-2	-6.7% (inactive)
CCC(=O)Nc1ccc(N2CCOCC2)c(S(=O)(=O)Nc2ccc(OC)cc2)c1	-21.7% (inactive)
C=CCc1cc(Cl)ccc1OCCOCCN(C)C	-30% (inactive)
COc1ccccc1C(=O)Nc1ccc(C(=O)N2CCCC2)cc1	-13% (inactive)
CC(C)(C)Cc1nnc(NC(=O)c2ccco2)s1	-32.3% (inactive)
CCOC(=O)c1ccc(Oc2cc(C)nc(SC)n2)cc1	-8.1% (inactive)
COC(=O)C1=C(C)N(CC2CCCO2)C(=O)/C1=C\c1ccc(O)cc1 (stereo not given)	-14.9% (inactive)
COc1ccc2nc(-n3c(O)c(C4=c5ccccc5=NC4=O)[nH]c3=S)sc2c1	-25.1% (inactive)
CCCCCN(C(=O)CCC(=O)OCC(=O)N(C)C1CCCCC1)c1c(N)n(CCCC)c(=O)[nH]c1=O	-20.9% (inactive)
COc1ccc(NC(=O)C(=O)NNC(=O)c2cccs2)c(OC)c1	-7.2% (inactive)
CC1Cc2ccccc2N1C(=S)NC(=O)c1ccco1 (stereo not given)	-28.6% (inactive)
Cc1ccc(-c2csc3nc[nH]c(=S)c23)cc1	-1.7% (inactive)
COc1ccc(NC(=O)C2CC3CCC2C3)c(OC)c1 (stereo not given)	-22.3% (inactive)
CCCn1c(SC(C)C(=O)N2CCOCC2)nc2ccc(Br)cc2c1=O (stereo not given)	-28.1% (inactive)
CCSc1nc(=S)cc(C)[nH]1	26.3% (active)
Cc1cc(Br)c(NC(=O)COC(=O)C2CC2C)c(Br)c1 (stereo not given)	-27.2% (inactive)
O=C(C1CC(=O)N(c2ccc3c(c2)OCCO3)C1)N1CCCC(C(F)(F)F)C1 (stereo not given)	-31.3% (inactive)
CC(NC(=O)c1ccncc1)C(C)(C)C (stereo not given)	-25.4% (inactive)
C/C(=N\NC(=O)c1cc2ccccc2cc1O)c1cc2ccccc2o1	50.8% (active)

SMILES	signal change vs control minus 3*SD hit threshold (margin above threshold, higher = more increase)
Cc1ccc(-c2c(=O)n(O)c3ccccc3[n+]2[O-])cc1	15.9% (active)
CCC1(c2ccccc2)NC(=S)N(c2ccc(C)c(C)c2)N1 (stereo not given)	48.1% (active)
O=C(COc1ccc2ccccc2c1)NNC(=O)C(=O)Nc1ccccc1	15.8% (active)
COC(=O)C1=C(C)NC2=C(C(=O)CCC2)C1c1ccc(-c2ccsc2C(=O)OC)o1 (stereo not given)	-17.8% (inactive)
CCOc1cc(Br)c(C(=O)O)cc1OC	-30.9% (inactive)
S=c1[nH]nc(CSc2nc3ccccc3s2)n1C1CCCCC1	-26.3% (inactive)
CC(C)COn1c(=S)[nH]c2ccccc2c1=O	-10.2% (inactive)
C=CCn1c(=S)[nH]c2ccc(Br)cc2c1=O	-17.4% (inactive)
Fc1cccc(C2NN=C(c3ccccc3)S2)c1 (stereo not given)	-15.8% (inactive)
CCOC(=O)N1CCN(C(=O)CN(c2ccc(OCC)cc2)S(C)(=O)=O)CC1	-29.2% (inactive)
Cc1ccc(/C=C/C(=O)c2ccccc(=O)c2O)cc1C	-20.1% (inactive)
COc1ccc(C(=O)NNC(=O)C(=O)Nc2cccc3ccccc23)cc1	12.2% (active)
CCN(CC)C(=S)NC(=O)c1ccc(OC)c(Br)c1	-18.8% (inactive)
O=c1c2cc(Cl)ccc2nc(-c2ccc(Cl)c(Cl)c2)n1O	62.4% (active)
CCOC(=O)c1[nH]c(=O)[nH]c1COC(=O)c1cc2ccccc2o1	-34.3% (inactive)
Cc1ccc(S(=O)(=O)c2nnn3c2nc(N2CCOCC2)c2ccccc23)c(C)c1	-25.3% (inactive)
O=C(Nc1nnc(-c2ccc3c(c2)CCCC3)o1)C1COc2ccccc2O1 (stereo not given)	-35% (inactive)
O=C(CC1CCCC1)Nc1ccc2c(c1)CCC2	-18.5% (inactive)
Cn1cc([N+](=O)[O-])c(C(=O)NCc2cc3cc(Cl)ccc3[nH]2)n1	-24.3% (inactive)
CCOc1ccc(NC(=S)NS(=O)(=O)c2cc(Br)ccc2OCC)cc1	-3.6% (inactive)
CC(C)Oc1cc(S(=O)(=O)N2CCCCC2)ccc1N	-27.8% (inactive)
Oc1ccc(Cl)cc1C1=NNC(c2cccs2)C1 (stereo not given)	-19.1% (inactive)
CCCn1c(SCC(N)=O)nc2c(c1=O)C1(CCCC1)Cc1ccccc1-2	-7.7% (inactive)
ON/C=N/C(=S)Nc1ncc(C(F)(F)F)cc1Cl	6.1% (active)
Oc1c(Br)cc(Br)cc1C=Nc1ccc2c(c1)OCCO2	-5.9% (inactive)

SMILES	signal change vs control minus 3*SD hit threshold (margin above threshold, higher = more increase)
O=C(O)c1ccc(N=NNc2cccc([N+](=O)[O-])c2)cc1	-26.6% (inactive)
CCc1ccc(NC(=O)C(=O)NNC(=O)COc2cccc(OC)c2)cc1	-13.5% (inactive)
CCOC(=O)C1=NN(C(=O)c2ccc(C)cc2)C(O)(c2ccc(Cl)cc2)C1 (stereo not given)	50.6% (active)
O=C(N/N=C/c1cc(Cl)ccc1O)c1ccccc1Br	-21.5% (inactive)
COc1ccc(-n2c(O)c(/C=C3\C=Nc4ccccc43)c(=O)[nH]c2=O)cc1	-43% (inactive)
CSC(=S)N/N=C(\C)c1ccccc1	15.8% (active)
NC(=O)[C@@H]1CCCN1Cc1nc(Cc2ccccc2Cl)no1	-33.1% (inactive)
Cc1cc(S(=O)(=O)N2CCOCC2)ccc1OCC(=O)NCc1ccco1	-27.2% (inactive)
O=C(NC(=S)Nc1cccnc1)c1cc2ccccc2o1	-7.1% (inactive)
CCc1ccc2c(c1)c(N=NC1=NC(=O)CS1)c(O)n2CC	1% (active)
COc1ccc(C(=O)NC(=S)N2CCC(C)CC2)cc1	-29% (inactive)
O=c1[nH]c(SCc2cccc(Cl)c2)nc2ccccc12	-29.3% (inactive)
CN(C(=S)NC(=O)c1ccc(F)cc1)C1CCCCC1	-31.9% (inactive)
CCc1ccc(NC(=S)NC(=O)c2c(-c3ccccc3Cl)noc2C)cc1	-32.8% (inactive)
CN(C(=S)NC(=O)c1ccccc1)C1CCCCC1	-23.6% (inactive)
Cc1ccc(Nc2nc(-c3cccs3)cs2)nc1	-32.7% (inactive)
CC(C)(C)C(=O)NC(=S)N1CCOCC1	-15.9% (inactive)
Cc1c(N2C(=O)/C(=C\c3ccccc3O)SC2=S)c(=O)n(-c2ccccc2)n1C	7.5% (active)
O=C(N/N=C/C(Cl)=C/c1ccc([N+](=O)[O-])cc1)C(=O)Nc1ccc(C(=O)O)cc1	-32.7% (inactive)
O=C(O)Cc1cc(I)c(Oc2ccc(O)c(I)c2)c(I)c1	7.3% (active)
COc1ccc(CCNC(=O)c2cc3ccccc3oc2=O)cc1	-38.8% (inactive)
CCCN(CCC)C(=S)NC(=O)c1ccc(Cl)cc1Cl	27% (active)
O=C1NC(=S)/C(=C\c2ccc(-c3ccccc3Cl)o2)S1	-34.6% (inactive)
CCc1nnc(NC(=O)c2c(C)nn(-c3ccccc3)c2Cl)s1	-14.1% (inactive)
O=c1oc2ccccc2c(Cl)c1CN1CCCCC1	-42.9% (inactive)

SMILES	signal change vs control minus 3*SD hit threshold (margin above threshold, higher = more increase)
COCCNC(=O)C(c1ccncc1)N(C(=O)Cn1nnc2ccccc21)c1ccc(OC)cc1 (stereo not given)	-24.4% (inactive)
CCOc1ccc(N(CC)C(=O)COc2cc(=O)n(C)c3ccccc23)cc1	-18.3% (inactive)
CCOC(=O)c1c(-c2ccccc2)csc1NC(=S)NC	-10.9% (inactive)
COc1ccccc1-n1c(CCC(=O)O)ccc1-c1ccccc1	-17.9% (inactive)
O=C(NC(=S)Nc1ccccc1Cl)c1ccco1	-7.5% (inactive)
CCCn1nnnc1SCC(=O)Nc1nnc(CC)s1	-22.9% (inactive)
COc1ccc(NC(=O)CSCC(=O)Oc2c(OC)cccc2OC)cc1	-30.4% (inactive)
S=c1[nH]cnc2scc(-c3ccc(Cl)cc3)c12	-13.3% (inactive)
COc1ccc(N2CCN(C(=S)Nc3cccc(OC)c3)CC2)cc1	-27% (inactive)
Cc1ccc(C(=O)NNc2cc(N3CCCC3)nc(N3CCCC3)n2)cc1	-21.8% (inactive)
CCc1ccc(/C=N/NC(=O)c2nnn(-c3nonc3N)c2C(C)C)cc1	-35% (inactive)
COc1cc(Br)cc(C=Nc2cccc(C(F)(F)F)c2)c1O	-8.3% (inactive)
CC(C)(C)NC(=O)C(=O)NNC(=O)COc1ccccc1	-32.8% (inactive)
O=c1c2cccnc2[nH]c(=S)n1CCC1=CCCCC1	14.4% (active)
COc1ccc(OCC(=O)NNC(=O)C(=O)Nc2cc(OC)ccc2OC)cc1	-1.8% (inactive)
O=[N+]([O-])c1ccc(Nc2ccccc2F)nc1	-20.1% (inactive)
O=C1C2CC=CCC2C(=O)N1c1ccc(Cc2ccncc2)cc1 (stereo not given)	-16% (inactive)
COc1ccc(NC(=O)c2cn(-c3ccccc3)nc2-c2ccncc2)cc1	-28.9% (inactive)
CCOC(=O)c1cnc(-n2nc(C)cc2C)nc1Nc1cccc(C(=O)O)c1	-22.1% (inactive)
CCCN1C(=O)/C(=C/c2ccc3c(c2)OCO3)NC1=S	-21.2% (inactive)
COc1cccc(C(=O)/C=C/Nc2ccc(S(=O)(=O)Nc3cnc4ccccc4n3)cc2)c1	-33.7% (inactive)
CCc1ccc(/C=C/C(=O)C2C(=O)c3ccccc3C2=O)cc1	15.2% (active)
COC(=O)CSc1nc(N2CCCCC2)c2c(c1C#N)CCCC2	-8.9% (inactive)
Cc1sc2nc[nH]c(=S)c2c1-c1ccccc1	9.4% (active)
COc1ccc(NC(=O)C(=O)NNC(=O)c2ccc(Cl)cc2Cl)cc1	-20.1% (inactive)
